Results filed as inconclusive are left out. Calls of active or inactive are those of the source. Rule for the calls, unless noted: active = hit-call score of the fitted dose curve at least 0.9, where 1 is the maximum; inconclusive = response in the unintended direction; inactive = score below 0.9.
How the values were obtained:
[1] = target: Cellular tumor antigen p53 (Homo sapiens) (UniProt P04637); test: TOX21_p53_BLA_p2_ratio: Tox21 HCT-116 p53 Agonism Beta-lactamase Assay, Ratio, Phase 2 (AID 2283592)
Sequence of Cellular tumor antigen p53 (Homo sapiens) (P04637 whole entry, looked up): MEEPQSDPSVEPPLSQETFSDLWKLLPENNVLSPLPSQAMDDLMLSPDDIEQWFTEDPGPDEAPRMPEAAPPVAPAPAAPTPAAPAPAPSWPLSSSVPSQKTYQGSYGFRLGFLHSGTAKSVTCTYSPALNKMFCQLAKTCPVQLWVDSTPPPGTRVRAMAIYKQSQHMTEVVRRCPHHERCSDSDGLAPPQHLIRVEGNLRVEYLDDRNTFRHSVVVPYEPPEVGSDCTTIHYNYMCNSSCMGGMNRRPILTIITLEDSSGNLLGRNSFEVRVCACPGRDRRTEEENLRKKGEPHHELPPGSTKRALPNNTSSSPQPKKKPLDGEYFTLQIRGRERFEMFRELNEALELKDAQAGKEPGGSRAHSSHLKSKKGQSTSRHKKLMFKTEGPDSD
Method in brief: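 An inducible beta-lactamase reporter in HCT116 cells signals p53 pathway activation. After 16 h chemical exposure at 37C, cells load CCF4-AM substrate for 2 h at room temperature; activity is the cleaved/uncleaved emission ratio relative to DMSO.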

[2] = TOX21_p53_BLA_p4_viability: Viability Assessment in the Tox21 HCT-116 p53 Agonism Beta-lactamase Assay, Phase 4 (AID 2283597);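 note: hits lower the luminescence signal meaning cytotoxicity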
Method in brief: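 Compound exposure of HCT116 cells lasts 16 h at 37C, 5% CO2, with DMSO stocks diluted 217-fold. Cellular ATP is then quantified by CellTiter-Glo luminescence after 30 min at room temperature.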

[3] = target: Cellular tumor antigen p53 (Homo sapiens) (UniProt P04637); test: TOX21_p53_BLA_p5_ratio: Tox21 HCT-116 p53 Agonism Beta-lactamase Assay, Ratio, Phase 5 (AID 2283599)
Method in brief: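 Beta-lactamase reporter ratio (blue 460 nm over green 530 nm, 405 nm excitation) after 2 h CCF4-AM loading, in HCT-116 cells exposed 16 h at 37 C to compounds pinned at 217-fold dilution. Increases relative to DMSO baseline scored.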

[4] = target: Cellular tumor antigen p53 (Homo sapiens) (UniProt P04637); test: TOX21_p53_BLA_p4_ratio: Tox21 HCT-116 p53 Agonism Beta-lactamase Assay, Ratio, Phase 4 (AID 2283601)
Method in brief: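 Signal is the blue/green (460nm/530nm) ratio of cleaved versus uncleaved CCF4-AM substrate, read after 2 h substrate loading. Cells were HCT116 carrying the p53-responsive beta-lactamase reporter, dosed 16 h at 37C, 5% CO2; CellTiter-Glo measured in parallel.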

[5] = TOX21_p53_BLA_p5_viability: Viability Assessment in the Tox21 HCT-116 p53 Agonism Beta-lactamase Assay, Phase 5 (AID 2283600)
Method in brief: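 Counter-readout for cytotoxicity: ATP-dependent luminescence from CellTiter-Glo, read in the beta-lactamase wells after 30 min at RT, following a 16 h compound exposure at 37C.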

[6] = CCTE_Shafer_MEA_dev_firing_rate_mean: CCTE's Neural Network Formation Assay for Mean Firing Rate, Shafer Lab (AID 2284031; active = hit-call score of the fitted dose curve at least 0.9, where 1 is the maximum; inactive = score below 0.9)
Method in brief: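 Rat primary cortical neurons were seeded on multielectrode arrays and treated from plating through day 12, with redosing at each feed. Spontaneous spiking was recorded four times; mean firing rate AUC was fitted downward against DMSO.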

[7] = CCTE_Shafer_MEA_dev_per_burst_spike_percent: CCTE's Neural Network Formation Assay for Percent of Spikes in a Burst, Shafer Lab (AID 2284032; active = hit-call score of the fitted dose curve at least 0.9, where 1 is the maximum; inactive = score below 0.9)
Method in brief: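 Rat primary cortical neurons on 16-electrode MEA wells, dosed from plating day 0 for 12 days with renewal on DIV 5 and 9; spikes-in-bursts percentage averaged over bursting electrodes, collapsed as AUC across days 5, 7, 9, 12; loss direction versus DMSO.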

[8] = CCTE_Shafer_MEA_dev_active_electrodes_number: CCTE's Neural Network Formation Assay for Number of Active Electrodes, Shafer Lab (AID 2284040)
Method in brief: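 Primary rat cortical neurons on 16-electrode MEA wells, exposed from day 0 through day 12 with compound renewed at DIV 5 and 9 feeds. Active electrodes (mean firing ≥5 spikes/min) counted at DIV 5, 7, 9, 12; trapezoidal AUC across days, loss-of-signal versus DMSO.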

[9] = CCTE_Shafer_MEA_dev_burst_rate: CCTE's Neural Network Formation Assay for Burst Rate, Shafer Lab (AID 2284042; active = hit-call score of the fitted dose curve at least 0.9, where 1 is the maximum; inactive = score below 0.9)
Method in brief: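 Developmental network assay measuring how 12-day exposure of rat cortical neuron cultures alters bursting on extracellular MEA recordings. Values are AUC of well-mean burst rate across four recording days, relative to DMSO vehicle.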

[10] = CCTE_Shafer_MEA_dev_bursting_electrodes_number: CCTE's Neural Network Formation Assay for Number of Bursting Electrodes, Shafer Lab (AID 2284043)
Method in brief: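 Read-out is the per-well number of electrodes bursting at least once every 2 minutes, recorded on days 5, 7, 9 and 12 and collapsed by trapezoidal area under the curve. Cultures were primary rat cortical neurons on MEA plates, treated continuously from plating.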

[11] = CCTE_Shafer_MEA_dev_per_burst_interspike_interval: CCTE's Neural Network Formation Assay for Burst Interspike Interval, Shafer Lab (AID 2284044; active = hit-call score of the fitted dose curve at least 0.9, where 1 is the maximum; inactive = score below 0.9;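 note: mean spike spacing inside bursts as AUC over recordings on days 5 7 9 12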)
Method in brief: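 Developmental network-formation MEA in primary rat cortical cultures with exposure spanning days 0–12. Within-burst ISI is averaged per well and integrated across recording days by area under the curve, with DMSO as negative control baseline.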

[12] = CCTE_Shafer_MEA_dev_burst_duration_mean: CCTE's Neural Network Formation Assay for Mean Burst Duration, Shafer Lab (AID 2284045; active = hit-call score of the fitted dose curve at least 0.9, where 1 is the maximum; inactive = score below 0.9)
Method in brief: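 Read-out: average first-to-last-spike interval within single-electrode bursts, averaged over bursting electrodes per well, then summarised as area under the curve across days 5, 7, 9 and 12. Developing rat cortical networks were exposed from day 0.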

[13] = CCTE_Shafer_MEA_dev_interburst_interval_mean: CCTE's Neural Network Formation Assay for Mean Interburst Interval, Shafer Lab (AID 2284046; active = hit-call score of the fitted dose curve at least 0.9, where 1 is the maximum; inactive = score below 0.9;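 note: well-mean interburst interval of bursting electrodes as AUC over four recording days; curve fitted for decrease in interburst interval relative to DMSO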)
Method in brief: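 Network formation assay in primary rat cortical cultures, exposed from DIV 0 to 12. Mean interburst interval per well, integrated as AUC over four recordings.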

[14] = CCTE_Shafer_MEA_dev_inter_network_spike_interval_mean: CCTE's Neural Network Formation Assay for Mean Inter-network Spike Interval, Shafer Lab (AID 2284047; active = hit-call score of the fitted dose curve at least 0.9, where 1 is the maximum; inactive = score below 0.9)
Method in brief: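 Compound was given at plating to primary rat cortical neurons and renewed with full medium changes on DIV 5 and 9. Extracellular activity was recorded on days 5, 7, 9, 12; AUC values were fitted for loss relative to DMSO control.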

[15] = CCTE_Shafer_MEA_dev_network_spike_number: CCTE's Neural Network Formation Assay for Number of Network Spikes, Shafer Lab (AID 2284048; active = hit-call score of the fitted dose curve at least 0.9, where 1 is the maximum; inactive = score below 0.9;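 note: synchronized bursts across electrodes counted on days 5 7 9 12 and integrated as AUC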)
Method in brief: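 Developing networks of primary rat cortical neurons are treated over 12 days starting at plating, with media and compound fully replaced on DIV 5 and 9. Network spike counts from four recording days are integrated as trapezoidal AUC.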

[16] = CCTE_Shafer_MEA_dev_network_spike_peak: CCTE's Neural Network Formation Assay for Mean Number of Electrodes in Network Spike, Shafer Lab (AID 2284049; active = hit-call score of the fitted dose curve at least 0.9, where 1 is the maximum; inactive = score below 0.9)
Method in brief: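 Rat cortical primary culture, 1.5 x 10^5 cells/well, 48-well MEA (16 electrodes/well). Dosing day 0 through DIV 12, full media/compound exchange DIV 5, 9. AxIS adaptive spike detection; AUC over days 5/7/9/12; loss-of-signal vs DMSO.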

[17] = CCTE_Shafer_MEA_dev_spike_duration_mean: CCTE's Neural Network Formation Assay for Mean Spike Duration, Shafer Lab (AID 2284051; active = hit-call score of the fitted dose curve at least 0.9, where 1 is the maximum; inactive = score below 0.9;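 note: mean network spike duration pooled as area under curve over DIV 5 to 12 recordings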)
Method in brief: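 With DMSO as baseline, loss of mean network spike duration was scored from extracellular recordings of rat cortical neurons on MEA plates. Exposure spanned plating to DIV 12; the four recording days were collapsed into one AUC value.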

[18] = CCTE_Shafer_MEA_dev_network_spike_duration_std: CCTE's Neural Network Formation Assay for Standard Deviation of Network Spike Duration, Shafer Lab (AID 2284052; active = hit-call score of the fitted dose curve at least 0.9, where 1 is the maximum; inactive = score below 0.9;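 note: area under curve of spike duration SD across recording days 5 to 12; hits are decreases in network spike duration SD versus DMSO vehicle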)
Method in brief: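 Developing networks of rat cortical neurons were exposed over twelve days in vitro on 48-well MEA plates. Trapezoidal AUC of recordings (DIV 5–12) was analysed for signal loss relative to DMSO vehicle.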

[19] = CCTE_Shafer_MEA_dev_per_network_spike_spike_number_mean: CCTE's Neural Network Formation Assay for Mean Number of Spikes in a Network Spike, Shafer Lab (AID 2284053; active = hit-call score of the fitted dose curve at least 0.9, where 1 is the maximum; inactive = score below 0.9)
Method in brief: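 First, rat cortical cells (1.5 x 10^5/well) were seeded onto MEA wells; second, dosing began at plating and was refreshed on DIV 5 and 9; finally, network-spike spike counts across DIV 5–12 were summarized as AUC.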

[20] = CCTE_Shafer_MEA_dev_per_network_spike_spike_percent: CCTE's Neural Network Formation Assay for Percent of Spikes in a Network Spike, Shafer Lab (AID 2284054; active = hit-call score of the fitted dose curve at least 0.9, where 1 is the maximum; inactive = score below 0.9)
Method in brief: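 Rat primary cortical cultures, 1.5 x 10^5 cells/well on MEA. Continuous compound exposure d0–12, medium/compound renewed DIV 5, 9. Network-spike spike % (0.05 s peak window), AUC over 4 recordings, DMSO baseline.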

[21] = CCTE_Shafer_MEA_dev_LDH: CCTE's Lactate Dehydrogenase Assay for Cytotoxicity in the Neural Network Formation Assay, Shafer Lab (AID 2284068);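 note: exposure for twelve days from plating with re-dosing on DIV 5 and 9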
Method in brief: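 Developing rat cortical networks on MEA plates are exposed to compound for 12 days from plating. LDH activity is measured spectrophotometrically, with DMSO as baseline.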

[22] = CCTE_Shafer_MEA_dev_mutual_information_norm: CCTE's Neural Network Formation Assay for Mutual Information Normalization, Shafer Lab (AID 2284091; active = hit-call score of the fitted dose curve at least 0.9, where 1 is the maximum; inactive = score below 0.9)
Method in brief: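 Developing rat cortical networks on 16-electrode MEA wells are treated throughout formation (DIV 0–12). Shared electrode information is recorded four times, converted to area-under-curve, and fitted for decreases against DMSO vehicle.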

[23] = CCTE_Shafer_MEA_dev_correlation_coefficient_mean: CCTE's Neural Network Formation Assay for Mean Correlation Coefficient, Shafer Lab (AID 2284093; active = hit-call score of the fitted dose curve at least 0.9, where 1 is the maximum; inactive = score below 0.9)
Method in brief: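 Extracellular firing from rat cortical networks on 48-well MEAs, DMSO-referenced, negative fitting direction. Compound present from plating to DIV12; mean pairwise correlation per well integrated over DIV5–12 recordings by trapezoidal AUC.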

Measured: outcome

O=C(O)CCNC(=O)c1ccc(N=Nc2ccc(O)c(C(=O)O)c2)cc1
inactive: [1] | [2] | [3] | [4]

Brc1cc2ccccc2c2ccccc12
inactive: [1] | [2] | [3]

C[N+]1(C)[C@@H]2CC(OC(=O)[C@H](CO)c3ccccc3)C[C@H]1[C@@H]1O[C@@H]12 (stereo not given in full)
inactive: [1] | [2] | [3] | [5] | [4]

CCOC(=O)[C@H](CCc1ccccc1)N[C@@H](C)C(=O)N1CC2(C[C@H]1C(=O)O)SCCS2
inactive: [1] | [2] | [3] | [4]

COc1ccc(C(=O)NCc2ccc(OCCN(C)C)cc2)cc1OC
inactive: [1] | [2] | [3] | [4]

C[Se]CC[C@H](N)C(=O)O
inactive: [1] | [2] | [3] | [5]

CCCCCCCCCCCCCCCCCl
inactive: [1] | [2] | [3] | [5] | [4]

c1ccc2nccnc2c1
inactive: [1] | [2] | [3]

c1cc2c3c(c1)ccc1cccc(c13)C2
inactive: all assays above

CCc1ccc(CC)cc1
inactive: [1] | [2] | [3] | [5] | [4]

O=C1NC(=O)[C@H]2[C@@H]1[C@@H]1C=C[C@H]2C1
inactive: [1] | [2] | [3] | [5] | [4]

CCC(C)(Oc1ccc(C2(c3ccc(OC(C)(CC)C(=O)O)cc3)CCCCC2)cc1)C(=O)O (stereo not given)
inactive: [1] | [2] | [3]

CCN1CCc2nc(N)oc2CC1
inactive: [1] | [2] | [3] | [5] | [4]

NNc1nnc(NN)c2ccccc12
inactive: [1] | [2] | [3] | [5] | [4]

CC(C)CCC[C@@H](C)[C@H]1CC[C@H]2[C@@H]3CC[C@@H]4C[C@H](O)CC[C@]4(C)[C@H]3CC[C@]12C
inactive: [1] | [2] | [3] | [5] | [4]

O=c1c(O)c(O)c1=O
inactive: [1] | [2] | [3] | [5] | [4]

COc1ccc([C@@H]2CC(=O)c3c(O)cc(O[C@@H]4O[C@H](CO[C@@H]5O[C@@H](C)[C@H](O)[C@@H](O)[C@H]5O)[C@@H](O)[C@H](O)[C@H]4O)cc3O2)cc1O
inactive: [1] | [2] | [3] | [5] | [4]

O=C[C@H](O)[C@@H](O)[C@H](O[C@H]1O[C@H](CO)[C@@H](O[C@H]2O[C@H](CO)[C@@H](O)[C@H](O)[C@H]2O)[C@H](O)[C@H]1O)[C@H](O)CO
inactive: [1] | [2] | [3]

Nc1nc(-c2ccc([N+](=O)[O-])cc2)cs1
inactive: [1] | [2] | [3] | [5] | [4]

NC(=O)c1cn(Cc2c(F)cccc2F)nn1
inactive: [1] | [2] | [5] | [4]

CCc1cccc(C)c1
inactive: [1] | [2] | [4]

CCCCCCCCCCCCCCCCOP(=O)([O-])OCC[N+](C)(C)C
inactive: [1] | [3]

Source: PubChem BioAssay (EPA / NIEHS)
